# Screening results (PubChem)
# HCMV inh = qHTS Assay for inhibitors of the human cytomegalovirus (HCMV) | HFF cells, HCMV-luciferase reporter, 72 h; hits give low values | AID 1259415, 2018 | 410,000 compounds, 4.5% hits | activity change, negative = inhibition, % at 57.5 µM; in the data active = activity change below about -60%; inconclusive = no clear call, values can overlap the other calls; inactive = above about -39%
#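 Screen run at 2 compound doses on HFFs infected with reporter HCMV, MOI 1 PFU/cell. Luciferase activity from cell lysates at 72 h post infection gave inhibition relative to buffer-only and Salinomycin wells.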
# FMDV antiviral = High Throughput Screening for Foot and Mouth Disease Virus Antivirals; FMDV antiviral cell-based qHTS; Potency, µM (top dose mostly 57.9 µM), inactives show at the top dose activity change, negative = inhibition, actives largely listed as inhibitors; 410,000 compounds, 1.2% hits; AID 1159524, 2015; calls by dose curve; tested in HEK293T cells; also: read-out not given here; potency is read from the fitted curve at half-maximal effect; nearly all actives have a fitted effect of over 45% in size
# Vaccinia mCherry = qHTS for Stage-Specific Inhibitors of Vaccinia Orthopoxvirus: mCherry Reporter Primary qHTS; Vaccinia virus mCherry reporter infection, fluorescence; 310,000 compounds, 0.63% hits; Potency, µM (doses to about 36.5 µM), inactives show at the top dose activity change, negative = inhibition, usual class: inhibitors; calls by dose curve; tested in A549 cells; also: potency is read from the fitted curve at half-maximal effect; nearly all actives have a fitted effect of over 35% in size
# HCV inhibitor = qHTS Assay for Inhibitors of Hepatitis C Virus (HCV) | 340,000 compounds, 3.4% hits | Potency, µM (doses to about 41.8 µM), for the others: at the highest dose activity change, negative = inhibition, hits mostly inhibitors | Huh7.5.1 HCVcc-Cre infection, luciferase reporter, 44 h; active = well fitted inhibition curve with a large enough effect; inconclusive = small, poorly fitted or top-dose-only effect, or another doubt; inactive = no such curve, though single readings can be large or run the other way; also: potency is read from the fitted curve at half-maximal effect
#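 Cells (1,000/well) were plated 4 h before compound, then infected with HCVcc-Cre virus (~0.5 moi). After 44 h further culture, infection was read as luciferase luminescence following a 15 min substrate incubation at room temperature.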
# Vaccinia Venus = qHTS for Stage-Specific Inhibitors of Vaccinia Orthopoxvirus: Venus Reporter Primary qHTS. Potency, µM (titrated, usually from 36.5 µM), without a hit: top-dose activity change, negative = inhibition, hits mostly inhibitors. Vaccinia virus Venus reporter expression, fluorescence. 330,000 compounds, 0.46% hits. AID 720580, 2013; calls by dose curve; tested in A549 cells; also: potency is read from the fitted curve at half-maximal effect; nearly all actives have a fitted effect of over 30% in size
# * = called active by the depositor; i = inactive; u = inconclusive; x = no result given; ! = repeats disagree; [ ] = another dose, or the depositor's remark. Rows were chosen to be rich in hits. Some 7.3% of all compounds tested hit in one or more screens of this group. % is scaled to controls: 0 for no effect and ±100 for the full control effect.
SMILES,HCMV inh,FMDV antiviral,Vaccinia mCherry,HCV inhibitor,Vaccinia Venus
CC(=O)N1CCN(CC(=O)Nc2ccc(C)c(S(=O)(=O)N(C)C)c2)CC1,u,11%,-13%,27%,-18%
CN(C)[C@H]1CC[C@@]23CCCN2C(=O)CCC[C@H]3[C@H]1Cc1ccccc1,4,x,x,x,x
O=C1CC(C(=O)O)S/C(=N\NC(=O)c2ccccc2)N1 (stereo unspecified),-82*,4%,x,7%,x
COC(=O)c1cc(-c2ccccc2)sc1N,44,33%,-9%,2µM*,-19%
Oc1ccc(N2CCN(c3ncnc4sc5c(c34)CCC5)CC2)cc1,-82*,u,u,u,-26%
COc1ccc(CN(C(=O)CSc2nnc(-c3ccccc3C)o2)c2ccc(F)cc2)cc1,-75*,u,x,-6%,-10%
CCOC(=O)c1cc2c(=O)n3ccccc3nc2n(CCOC)c1=NC(=O)C(C)(C)C,4,-18%,x,u,x
Cc1ccc2cccc(NC(=S)NC(=O)c3ccn(C)n3)c2n1,78,-20%,-3%,32µM*,-10%
Cc1cc(C)c(S(=O)(=O)NCc2csc(-c3ccccc3)n2)c(C)c1,u,8%,-16%,x,-4%
COC(=O)c1ccccc1NC(=O)Cn1cnc2c1c(=O)n(C)c(=O)n2C,19,u,-15%,-3%,0%
CC(C)(C)CC(C)(C)c1ccc(O)c(CN2CCN(CCC#N)CC2)c1,-17,u,x,1%,x
NC(=O)c1nsc(C(=O)N(c2ccc3c(c2)OCCO3)C(C(=O)NCC2CCCO2)c2ccc(F)cc2)c1N (stereo unspecified),-74*,10%,-13%,u,3%
COc1ccc(CCNc2nc(SCc3cccc(F)c3)nc3ccccc23)cc1OC,3,0%,-8%,x,-10%
COc1cc(/C=C/c2[nH]c(=O)[nH]c(=O)c2[N+](=O)[O-])ccc1OCCC(C)C,-24,28µM*,-7%,10%,-4%
COc1ccc(C(=O)Nc2ccc3nc(SCC(=O)N(C)c4ccccc4)sc3c2)cc1,-74*,35µM*,-18%,x,u
COc1ccc(CCN2C(=O)c3[nH]nc(-c4ccccc4O)c3C2c2cccc(OC)c2)cc1 (stereo unspecified),-71*,-12%,u,x,u
Cc1ccc(C(=O)/C=C/Nc2ccccn2)cc1,u,2.5µM*,-6%,u,-13%
Cc1ccc2[nH]cc(C(O)c3c[nH]c4ccc(C)cc34)c2c1,x,x,-13%,x,-14%
CC(=O)Nc1ccc(S(=O)(=O)N2CCC(c3nnc(-c4ccc(C)cc4)o3)CC2)cc1,-96*,u,-7%,-9%,-15%
Cc1ccc(CNc2ccc3cc(S(=O)(=O)N4CCCCC4)ccc3n2)cc1,-1,-4%,-12%[7.34 µM],x,-10%[7.34 µM]
Cc1ccc(C(C)C)c(O)c1C(=O)O,-63*,-13%,-9%,u,-15%
O=C(COc1ccc(C(=O)c2ccccc2)cc1)NC1CCCCC1,-84*,-18%,i,22%,-7%
O=C(CCc1nc(-c2ccccc2Cl)no1)Nc1cccnc1,-19,u,-10%,13µM*,-19%
Cc1ccc(C)c(N2CCN(C(=O)c3cc(S(=O)(=O)N4CCCC4)c[nH]3)CC2)c1,19,-6%,-4%,x,-16%
O=C(O)c1cc([N+](=O)[O-])ccc1N1CCCCC1,-4,-13%,-19%,3%,-14%
O=C(Nc1ccc(N2CCN(C(=O)c3ccc(Cl)cc3)CC2)cc1)c1ccc([N+](=O)[O-])o1,-96*,u,-21%,10µM*,u
CN(C)CCNc1nc2sc3c(c2c(=O)n1Cc1ccccc1)CCCCC3,-20,-7%,-9%,11µM*,-9%
